Test results: PubChem BioAssay (NCI)
Values joined by “and” are separate entries in the source; they are usually repeats but may differ in a detail not shown here. Identical values can stand only once. The panel holds about 79,000 compounds, 15% with a hit somewhere; the sample as a whole holds those more often. Active and inactive are the calls of the source. Cut-off read from the data, not from the text of the source: active = growth inhibition above about 70%; inactive = the rest. Where a SMILES comes first, the peptide text is derived from it. [ ]: non-standard residue; d: D form. The star is where a group is joined. ξ: configuration not given here. ξNMe2Val = CC(C)C(C(=O)*)N(C)C; NMeV = CN[CH](C(=O)O)C(C)C; NHBn = c1ccc(CN*)cc1

Assays:
[1] = NCI Yeast Anticancer Drug Screen. Data for the rad50 strain (AID 155);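 note: 0% = growth of vehicle-only cultures of the same strain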; conditions: S. cerevisiae rad50 strain growth inhibition; at 50.0 µM; hits give high values
In short: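 Inhibition values express reduced yeast growth in compound-treated cultures relative to vehicle-treated controls.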

[2] = NCI Yeast Anticancer Drug Screen. Data for the mec2-1 strain (AID 157); conditions: S. cerevisiae mec2-1 strain, at 50.0 µM, hits give high values
In short: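 Vehicle-treated cultures served as reference for growth inhibition of compound-exposed mec2-1 yeast.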

[3] = NCI Yeast Anticancer Drug Screen. Data for the sgs1 mgt1 strain (AID 161);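 note: 0% = growth of cultures given vehicle only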; conditions: S. cerevisiae sgs1 mgt1 strain, at 50.0 µM, hits give high values
In short: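 Read-out: growth inhibition vs vehicle controls. Cells: mutant yeast strain deficient in DNA damage repair.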

[4] = NCI Yeast Anticancer Drug Screen. Data for the cln2 rad14 strain (AID 165);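 note: 0% = growth equal to vehicle treated cultures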; conditions: S. cerevisiae cln2 rad14 strain, at 50.0 µM, hits give high values
In short: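 Each compound was tested on cln2 rad14 yeast. Inhibition of growth was calculated against vehicle-exposed controls.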

[5] = NCI Yeast Anticancer Drug Screen. Data for the bub3 strain (AID 167); conditions: S. cerevisiae bub3 mutant strain, at 50.0 µM, hits give high values
In short: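 Steps: expose the mutant yeast strain to compound; grow alongside vehicle-treated cultures; measure growth; express inhibition against the vehicle cultures.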

[6] = NCI Yeast Anticancer Drug Screen. Data for the mlh1 rad18 strain (AID 175); conditions: S. cerevisiae mlh1 rad18 strain growth inhibition; at 50.0 µM; hits give high values
In short: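 Vehicle-treated cultures served as the reference for growth inhibition in a yeast strain carrying DNA damage repair alterations exposed to each compound.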

Row | Compound | growth inhibition [1] | growth inhibition [2] | growth inhibition [3] | growth inhibition [4] | growth inhibition [5] | growth inhibition [6]
1 | CNC(C)Cc1ccccc1OC (centres undefined) (tested in a mixture with another compound) | -14.8% (inactive) | 1.9% (inactive) | 4.15% (inactive) | -35.9% (inactive) | 9.55% (inactive) | -7.7% (inactive)
2 | CCOP(=O)(OCC)/C(C#N)=C/c1ccc(C#N)cc1 | 30.6% (inactive) | 15.8% (inactive) | 10.8% (inactive) | 12.3% (inactive) | 14.7% (inactive) | 55.2% (inactive)
3 | CC(=O)OC1(C)CC(C)C(=O)C(C(O)CC2CC(=O)NC(=O)C2)C1 (centres undefined) | 92.8% (active) | 94.3% (active) | 93.7% (active) | 92.2% (active) | 93.3% (active) | 92.3% (active)
4 | NC(=O)C(Cl)(Cl)Cl | -6.6% (inactive) | 9.25% (inactive) | 6.1% (inactive) | 4.95% (inactive) | -5.65% (inactive) | 12.4% (inactive)
5 | CC1=NN(c2ccccc2)C(=O)C1N=Nc1ccc([As](=O)(O)O)c(O)c1 (centres undefined) | 15.9% (inactive) | -8.6% (inactive) | -6.8% (inactive) | -19.9% (inactive) | -26.5% (inactive) | -3.65% (inactive)
6 | CCN(CC)CCN1CC2CCCCC2C1 (centres undefined) | 4.25% (inactive) | 0.35% (inactive) | 1% (inactive) | 5.45% (inactive) | 11.6% (inactive) | 3% (inactive)
7 | CCC[N+](CCC)(CCC)CCC.[Ni+2].[SH2+]C([SH2+])=Nc1ccccc1.[SH2+]C([SH2+])=Nc1ccccc1 | 24.1% (inactive) | 18.9% (inactive) | 9.6% (inactive) | -20.9% (inactive) | 4.7% (inactive) | 30.1% (inactive)
8 | NC(CCCc1ccc(N(CCCl)CCCl)cc1)C(=O)O (centres undefined) | -1.55% (inactive) | -3.45% (inactive) | 8.75% (inactive) | -52.7% (inactive) | -6.15% (inactive) | -8.3% (inactive)
9 | CCCCCCCCCCCCC(=O)O.[Pb] | 1.45% (inactive) | 10.2% (inactive) | -14.4% (inactive) | 24.2% (inactive) | -2.05% (inactive) | 3.35% (inactive)
10 | CC(N)c1ccccc1 (centres undefined) | -5.95% (inactive) and 39.2% (inactive) | -6.55% (inactive) and 3% (inactive) | 11% (inactive) and 28% (inactive) | -23.1% (inactive) and 17.1% (inactive) | -10.3% (inactive) and 38.8% (inactive) | 2.8% (inactive) and 37.6% (inactive)
11 | C[N+](C)(C)Cc1ccc2ccccc2c1Br | 30.3% (inactive) | 7.05% (inactive) | 10.2% (inactive) | 10.3% (inactive) | 0.2% (inactive) | 20.6% (inactive)
12 | COc1ccc(C=O)cc1 | 41.5% (inactive) | -10.2% (inactive) | -7.5% (inactive) | -21.2% (inactive) | 0.8% (inactive) | 21.5% (inactive)
13 | CCOP(=O)(OCC)C(F)(F)CC1CCCCC1 | -17.1% (inactive) | -25.6% (inactive) | -19.4% (inactive) | -59% (inactive) | 26.2% (inactive) | -9.85% (inactive)
14 | CC(=O)NN=C(N)N | 3.15% (inactive) and -2% (inactive) | -1.5% (inactive) and 2.75% (inactive) | -0.55% (inactive) and 11.7% (inactive) | -29.9% (inactive) and -24.1% (inactive) | -6.75% (inactive) and -10.2% (inactive) | 14.1% (inactive) and 5.9% (inactive)
15 | N#CC(C#N)/C=C/[Se]c1ccccc1 | 14.2% (inactive) | 1.65% (inactive) | 2.1% (inactive) | 26.8% (inactive) | 0.35% (inactive) | 3.6% (inactive)
16 | COc1cc(C(=O)OC(C)CC2(c3ccccc3)C(=O)NC(=O)NC2=O)cc(OC)c1OC (centres undefined) | 2.75% (inactive) | -3.4% (inactive) | 24.1% (inactive) | 1.75% (inactive) | 3.05% (inactive) | -6.8% (inactive)
17 | OCCCCO | -5.9% (inactive) | -1.7% (inactive) | -12% (inactive) | -10.4% (inactive) | -12.1% (inactive) | 1.35% (inactive)
18 | CSP(=S)(SC)SC | 24% (inactive) | -5.7% (inactive) | 13.4% (inactive) | 22.1% (inactive) | -7.95% (inactive) | -15.8% (inactive)
19 | CC(C)SP(=S)(SC(C)C)SC(C)C | 8% (inactive) | -10.1% (inactive) | 8.3% (inactive) | -20.4% (inactive) | 4.15% (inactive) | 17.1% (inactive)
20 | CC(C)=C(OP1(=S)OCCN1C)C(C)(C)C(=O)N(C)C (centres undefined) | -2.6% (inactive) | -3.65% (inactive) | -1.9% (inactive) | 12.8% (inactive) | 11.9% (inactive) | 4.45% (inactive)

Row | Compound | growth inhibition [1] | growth inhibition [2] | growth inhibition [3] | growth inhibition [4] | growth inhibition [5] | growth inhibition [6]
21 | CCC(CC)(COC(=O)C(O)(c1ccccc1)c1ccccc1)C[N+](C)(C)C | -4.45% (inactive) | -2.85% (inactive) | 1% (inactive) | -24.9% (inactive) | 0.5% (inactive) | -12.7% (inactive)
22 | NC(N)=Nc1c(N)ncnc1N | -4.9% (inactive) | 6.2% (inactive) | 4.4% (inactive) | -2.65% (inactive) | -0.8% (inactive) | -4.45% (inactive)
23 | CC(C)C(NC(=O)C(C(C)C)N(C)C)C(=O)N(C)C(C(=O)N1CCCC1C(=O)N1CCCC1C(=O)NCc1ccccc1)C(C)C (centres undefined) (ξNMe2Val-V[NMeV]PP-NHBn; configuration not given here) | -18.3% (inactive) | -17.7% (inactive) | -22.9% (inactive) | 12% (inactive) | 3.55% (inactive) | -47% (inactive)
24 | COc1ccccc1CC(C)N (centres undefined) | 1.35% (inactive) | -5.6% (inactive) | 8.3% (inactive) | 16% (inactive) | 16.1% (inactive) | 16.3% (inactive)
25 | CC1(C)OCC(C2NC2C2COC(C)(C)O2)O1 (centres undefined) | -4.55% (inactive) | -6.85% (inactive) | -11.1% (inactive) | -40.4% (inactive) | -10.9% (inactive) | 6.5% (inactive)
26 | COC(=O)C1C(O)C(C)C(O)C(C)/C=C\C=C(C)C(=O)Nc2c(C)c(OC(C)=O)c3c(c2O)C(=O)C(C)=C2OCOC(=C23)C(C)=CC(C)(O)C(O)C(C)C1O (centres undefined) | 11.9% (inactive) and -16.8% (inactive) and 23.8% (inactive) | -15.7% (inactive) and -27.9% (inactive) and -5.4% (inactive) | 12.1% (inactive) and -26.9% (inactive) and 3.05% (inactive) | -10.2% (inactive) and -5.2% (inactive) and 9.2% (inactive) | 26.9% (inactive) and -13.5% (inactive) and 10% (inactive) | 16.6% (inactive) and -24.6% (inactive) and 19.4% (inactive)
27 | CC1(C)OP23(NC(=O)OC2(C(F)(F)F)c2ccccc2O3)OC1(C)C (centres undefined) | -14.6% (inactive) | -13.5% (inactive) | -40.5% (inactive) | -4.1% (inactive) | -41.6% (inactive) | -27.4% (inactive)
28 | C/C(=N\N(C)C)C(CN(C)C)C(c1ccccc1)c1c(O)c2ccccc2oc1=O (centres undefined) | 16.8% (inactive) | -18.5% (inactive) | 13.8% (inactive) | 1.5% (inactive) | 37.8% (inactive) | 18.9% (inactive)
29 | CCC(C)Sc1ccccc1OC(=O)NC (centres undefined) | -10.4% (inactive) | 7.05% (inactive) | 0.5% (inactive) | -16.6% (inactive) | 9.85% (inactive) | 24.1% (inactive)
30 | CCOC(CNCc1cccnc1)OCC | -20.7% (inactive) | -10.6% (inactive) | -23.6% (inactive) | 5.9% (inactive) | -13.7% (inactive) | -17.3% (inactive)
31 | CC(=O)C1(c2ccccc2)CCCN(C)CC1 (centres undefined) | -7.8% (inactive) | -8.95% (inactive) | 8.2% (inactive) | 1.35% (inactive) | 3.45% (inactive) | -3.45% (inactive)
32 | CCC1(CC)C(=O)NC(=O)N(C)C1=O | 33.4% (inactive) | 10.2% (inactive) | 31.5% (inactive) | 28.8% (inactive) | 8.25% (inactive) | 24.7% (inactive)
33 | NC(=NCCCC(NCc1ccccc1)C(=O)O)N[N+](=O)[O-] (centres undefined) | 16.3% (inactive) | 17.6% (inactive) | 16.6% (inactive) | 16.9% (inactive) | 6.85% (inactive) | 16.1% (inactive)
34 | COc1ccc2c(c1)CC(CN1CCC3(CC1)C(=O)NCN3c1ccccc1)O2 (centres undefined) | 76.7% (active) | 57% (inactive) | 86.4% (active) | 79% (active) | 55.5% (inactive) | 78.5% (active)
35 | CC(C)(C[N+](=O)[O-])C[N+](=O)[O-] | -1.45% (inactive) | -34.1% (inactive) | 15.6% (inactive) | -19.1% (inactive) | -1.7% (inactive) | 10.9% (inactive)
36 | COc1ccc(CC(N)c2ccccc2)cc1OC (centres undefined) | -15.3% (inactive) | 23.9% (inactive) | -8.85% (inactive) | -21.1% (inactive) | -1.55% (inactive) | -29.1% (inactive)
37 | CC(N)CCc1ccccc1 (centres undefined) | 2.7% (inactive) | -19.9% (inactive) | -1.15% (inactive) | 24.7% (inactive) | 3.6% (inactive) | 12.4% (inactive)
38 | CC(=O)O[C@H]1C(=O)[C@@]2(C)C(C(OC(=O)c3ccccc3)[C@]3(O)C[C@H](OC(=O)C(OC(=O)CCCC(=O)NCCCN(C)C)C(NC(=O)c4ccccc4)c4ccccc4)C(C)=C1C3(C)C)C1(OC(C)=O)COC1C[C@@H]2O (some centres undefined) | -1.1% (inactive) | -0.35% (inactive) | 3.8% (inactive) | -10.3% (inactive) | -0.95% (inactive) | 7.35% (inactive)
39 | O=C1NC(=O)C(CC(Br)CBr)(c2ccccc2)C(=O)N1 (centres undefined) | 16.6% (inactive) | -1.45% (inactive) | 20.8% (inactive) | 11.4% (inactive) | -0.75% (inactive) | 11.2% (inactive)
